Only some compounds are listed: those with a hit (about 3.6% of all), similar ones and a draw of the others.
AmpC detergent = blocks E. coli AmpC beta-lactamase in detergent assay; P00811; AmpC hydrolysis of nitrocefin, absorbance 480 nm, 0.01% Triton; Potency, µM (doses to about 114 µM), hits mostly inhibitors; 370,000 compounds, 0.041% hits; AID 485294; note: nearly all actives have a fitted effect of over 25% in size
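20 mM phosphate pH 7.0 + 0.01% (detergent screen) or 0.0001% Triton X-100; 5.3 nM AmpC reagent; cpd preinc 15 min RT; nitrocefin (800 uM stock) to start; A480 q20 s × 4 min; Activity was normalised to no-enzyme and no-compound control wells.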
Sm TGR block = S. mansoni TGR enzyme inhibition; Q962Y6; purified TGR, DTNB reduction, TNB absorbance 405 nm; Potency, µM (doses to about 114 µM), usual class: inhibitors; 360,000 compounds, 3% hits; AID 485364; note: nearly all actives have a fitted effect of over 60% in size
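TGR 20 nM + NADPH 100 uM (dispensed conc.), cpd preinc 15 min RT; start with NADPH (500 uM addition) then DTNB (15 mM addition). Kinetic TNB absorbance, 405 nm filter. Four-parameter Hill fit across titration.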
AmpC inh no detg = blocks E. coli AmpC beta-lactamase in detergent-free assay; P00811; AID 485341; AmpC nitrocefin hydrolysis, absorbance 480 nm, 0.0001% Triton; Potency, µM (titrated, usually from 57.1 µM), most hits filed as inhibitors; 330,000 compounds, 0.52% hits; note: nearly all actives have a fitted effect of over 20% in size
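20 mM phosphate pH 7.0 + 0.01% (detergent screen) or 0.0001% Triton X-100; 5.3 nM AmpC reagent; cpd preinc 15 min RT; nitrocefin (800 uM stock) to start; A480 q20 s × 4 min; Activity was normalised to no-enzyme and no-compound control wells.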
Giardia FBPA inh = blocks Giardia fructose-bisphosphate aldolase activity | Potency, µM (highest dose often 59.6 µM), actives largely listed as inhibitors | 290,000 compounds, 0.71% hits | A8B2U2 | purified Giardia FBPA; note: nearly all actives have a fitted effect of over 55% in size
Target sequence (A8B2U2 whole entry, looked up): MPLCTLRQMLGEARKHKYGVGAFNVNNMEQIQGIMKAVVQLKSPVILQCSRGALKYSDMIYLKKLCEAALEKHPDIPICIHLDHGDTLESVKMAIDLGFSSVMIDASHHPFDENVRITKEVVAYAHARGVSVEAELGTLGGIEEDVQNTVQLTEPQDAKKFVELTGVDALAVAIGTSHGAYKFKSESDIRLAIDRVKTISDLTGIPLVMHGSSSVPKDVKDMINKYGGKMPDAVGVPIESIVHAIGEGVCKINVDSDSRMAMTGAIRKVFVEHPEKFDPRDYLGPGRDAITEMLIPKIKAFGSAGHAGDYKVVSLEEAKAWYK
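Giardia FBPA (40 nM reagent) was preincubated 10 min at RT with compound (up to 57.5 uM final), then substrate plus GAPDH/TPI/NAD/arsenate coupling system with diaphorase/resazurin was added; resorufin fluorescence (525/598 nm) was read after 20 min.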
Each line names hits and unclear results; the compound was inactive in the other large screens. Calls come from the whole dose curve; as a rule, active = well fitted curve in the direction sought with a large enough effect; inconclusive = small, poorly fitted or top-dose-only effect, or another doubt; inactive = no such curve, though single readings can be large; an effect the other way counts as inactive or inconclusive.

CCS(=O)(=O)c1ncc(Cl)c(C(=O)Nc2ccccc2OC)n1	none
COc1ccc(OCC(=O)Nc2ccc(C(=O)OCc3cc(=O)n4nc(C)sc4n3)cc2)cc1	none (no result: AmpC inh no detg, Giardia FBPA inh)
COC(=O)C1C/C(=N\NS(=O)(=O)c2ccc(C)cc2)c2sccc2C1 (configuration not stated)	none
CCOC(=O)[C@@H]1[C@H]2COc3ccccc3[C@H]2N2C(=O)N(c3cccc(Cl)c3)C(=O)[C@]12C	none (no result: AmpC detergent, Sm TGR block, Giardia FBPA inh)
CN(C(=S)Nc1ccc(Oc2ccccc2)cc1)c1ccc(O)cc1	Sm TGR block 40µM, Giardia FBPA inh 1.4µM
Cc1ccc(S(=O)(=O)CCC(=O)Nc2ccccc2Cl)cc1	none
COCC(=O)Nc1nc2n(n1)C(c1ccccc1Cl)CC(c1ccc(OC)cc1)N2 (configuration not stated)	Sm TGR block 40µM
CCOc1ccc(-c2cc(-c3nc(-c4ccc(OC)c(OC)c4)no3)[nH]n2)cc1	none (no result: AmpC inh no detg, Giardia FBPA inh)
CC(=C/c1ccco1)/C=N/NC(=O)Cc1cccn1C	Sm TGR block 44.7µM, Giardia FBPA inh inconclusive
Cc1cc(N)nc2nc(C(F)(F)F)nn12	none
N#Cc1ccc(CS(=O)(=O)c2nc3ccccc3s2)cc1	none (no result: AmpC detergent, Sm TGR block, AmpC inh no detg)
CC(C)C1Nc2c(O)cc(Cl)c([N+](=O)[O-])c2C2C=CCC21 (configuration not stated)	Sm TGR block 7.1µM
C=CCOc1cccc(C2C(C(=O)c3ccco3)=C(O)C(=O)N2Cc2ccncc2)c1 (configuration not stated)	Sm TGR block 45µM
O=C(c1cc(-c2ccco2)nc2ccccc12)N1CCN(Cc2ccccc2)CC1	Sm TGR block 14µM (no result: Giardia FBPA inh)
CCOC(=O)C1CCN(C2CC(=O)N(c3cccc(Cl)c3)C2=O)CC1 (configuration not stated)	none
C=CCNC(=O)c1c(Br)cnn1-c1ccc(C)cc1	none
COc1ccc(/C=C2/SC(=O)N(CCNC(=O)C3COc4ccccc4O3)C2=O)cc1 (configuration not stated)	none
Cc1ccc(SC(=O)COc2ccccc2C)cc1	Sm TGR block 11µM
Cc1ccccc1Nc1nc(N)nc(COC(=O)[C@@H](NC(=O)c2ccccc2Cl)C(C)C)n1	AmpC detergent inconclusive (no result: Giardia FBPA inh)
O=C(CN1CCN(c2ccc(F)cc2)CC1)c1cccs1	Sm TGR block 14µM
Cc1ccc(N2C(=O)/C(=C/c3ccc(CN(CCC#N)S(C)(=O)=O)o3)C(=O)NC2=S)cc1	Sm TGR block 2.8µM, Giardia FBPA inh inconclusive
CCOc1ccc(C(=O)NCC(=O)OCCCOC(=O)CNC(=O)c2ccc(OCC)cc2)cc1	none (no result: Giardia FBPA inh)
CCc1ccccc1N1CC23C=CC(O2)C(C(=O)O)C3C1=O (configuration not stated)	AmpC inh no detg 3.5µM
COc1cc(OC)c(OC)cc1CN1CCc2nc(N3CCN(c4ncccn4)CC3)ncc2C1	Sm TGR block 22µM (no result: AmpC inh no detg, Giardia FBPA inh)
CCOCCCn1c(=N)c(C(=O)NC2CCCC2)cc2c(=O)n3cccc(C)c3nc21	none (no result: AmpC inh no detg, Giardia FBPA inh)
CCOC(=O)/C=C1\CN(C(C)c2ccccc2)S(=O)(=O)c2ccccc21 (configuration not stated)	Sm TGR block 28.2µM
Cc1ccc(S(=O)(=O)c2c(N)n(Cc3ccco3)c3nc4ccccc4nc23)cc1C	Sm TGR block 10µM
Fc1cccc(CSc2ccc(-c3ccco3)nn2)c1	Sm TGR block 31.6µM
Cc1cccn2c(=O)c3cc(C(=O)NC4CCS(=O)(=O)C4)sc3nc12 (configuration not stated)	none
Cc1ccc(C(=O)CCS(=O)(=O)c2ccc(F)cc2)cc1	Sm TGR block 0.316µM
CN(C)c1cc[n+](CC(=O)Nc2c(Cl)cc(Cl)cc2Cl)cc1	Sm TGR block 40µM
COc1ccc(C(=O)NCCS(=O)(=O)NCc2ccc3c(c2)OCO3)cc1	AmpC detergent inconclusive (no result: Giardia FBPA inh)
COc1cccc(CNC(=O)Cn2cc3c(n2)-c2c(oc(C(=O)N4CCCC4)c2C)CC3)c1OC	none (no result: AmpC inh no detg, Giardia FBPA inh)
CCc1ccccc1NC(=S)N(CCN1CCOCC1)Cc1ccccc1F	none
CCC(=O)Nc1cccc(NC(=S)NC(=O)c2ccc(C)cc2)c1	none (no result: Sm TGR block)
O=C(c1ncn(Cc2ccccc2)c1C(=O)N1CCN(c2ccccc2)CC1)N1CCN(c2ccccc2)CC1	none (no result: AmpC detergent, Sm TGR block, Giardia FBPA inh)
